# According to ChEMBL document CHEMBL3988442, “University of Dundee, Small-Polar-MMV Screening Library” (2021):
# About 13,000 (27%) of roughly 48,000 compounds showed an effect of 50% or more. Some of the results follow.
# Tested on: Wolbachia pipientis
# Assay: Anti-Wolbachia Cell-Based Screen
# Assay type: functional
# Design: scale not given: in the data most compounds retested in dose-response had high values
# Details: 5 µM
row,Compound,Percent Effect
1,COCC(=O)N1CC[C@]2(O)CCN(C(=O)CCc3ccsc3)C[C@@H]2C1,120%
2,Cl.O=C(C1CCCCC1)N1CCC2(CC1)CNCc1ccccc12,2.33%
3,Cc1c(Cl)c(C(=O)N2CC(c3cccnc3)C2)nn1C,11%
4,CCc1ccc(C2COCCN2C(=O)Nc2cc(C)on2)o1 (centres undefined),-5.597%
5,O=C(c1cnc(NCc2cccnc2)c(Cl)c1)N1CCCCC1,2.275%
6,Cc1ccc(-c2csc3c(=O)[nH]c(N4CCCC(C(=O)O)C4)nc23)cc1 (centres undefined),13.24%
7,Cc1nnsc1C(=O)NCc1cccnc1N(C)C,-2.409%
8,NC(=O)C1CCCN(Cc2c(-c3ccco3)[nH]c3ncccc23)C1 (centres undefined),-7.112%
9,Cc1ccccc1-n1cc(CN(C)C[C@@H]2CCCN3CCCC[C@H]23)cn1,9.143%
10,C/C=C(\C)CN1C[C@@H](NC(=O)c2ccc(F)c(F)c2)C[C@H]1C(=O)NCC,-14.95%
11,Cn1c(-c2ccc(F)cc2)cn2cc(C(=O)N3CC[C@@H](O)C3)nc2c1=O,4.586%
12,CCN(CC)CCCNc1nccc(-c2cn(C)nc2C)n1,-2.773%
13,CC(C)c1nn(C)c(N(C)C)c1CNCc1ccc2c(c1)OCO2,-1.149%
14,CC[C@H](C)Nc1nccc(-c2cnc3sccn3c2=O)n1,96.29%
15,O=C(Nc1cnc(C2CC2)nc1)N1CCC(CN2CCCC2)C1 (centres undefined),2.987%
16,COC1CCN(C(=O)c2csc(-c3ccccc3F)n2)CC1,15.42%
17,CCN(CC1CCOC1)C(=O)c1cc(F)ccc1N1CCN(C)CC1 (centres undefined),87.35%
18,Cc1ccccc1-n1cnnc1SCC(=O)NCC1CCCO1 (centres undefined),6.164%
19,c1cn(Cc2nnc(C3CCN(c4nccs4)CC3)n2C2CC2)cn1,0.8881%
20,Cc1nn(-c2ccccc2)nc1C(=O)NCC(c1ccco1)N(C)C (centres undefined),-4.253%
21,COC(=O)c1cc2n(n1)CCCN(C(=O)Cc1c[nH]c3ccccc13)C2,-8.312%
22,Cn1cc(C[C@H]2[C@@H](O)CCN2C(=O)C2CC=CC2)cn1,-1.047%
23,CN(Cc1cccnc1)[C@@H]1CN(c2ccccn2)[C@@H]2CCCO[C@H]12,82.23%
24,CC(=O)N1CCC(c2ccnc(Nc3ccc(C)cn3)n2)C1 (centres undefined),111.1%
25,Cc1nc(-c2cccc(C(=O)O)c2)cc(C2CCCN(C(C)C)C2)n1 (centres undefined),109.5%
26,c1cnn(Cc2ccc(CN3CCC4(CCNCC4)C3)cc2)c1,15.29%

row,Compound,Percent Effect
1,Cc1cc(F)ccc1CNCCn1cccn1,-2.042%
2,CCC[C@H]1CN(Cc2cncn2C)C[C@@H]1NC(=O)C1(COC)CCC1,-8.158%
3,CCS(=O)(=O)NCc1cc(Br)c(OC)c(OC)c1,-0.2028%
4,Cc1occc(=O)c1OCc1noc(C(=O)NC2CCCC2)n1,110.2%
5,CS(=O)(=O)NC[C@]12COC[C@H]1CN(C(=O)C1CC(F)(F)C1)C2,112.2%
6,O=C(c1ccc(CN2CC(n3cccn3)C2)cc1)N1CCCC1,6.953%
7,CN(C)c1cccc(C(=O)NCC(O)c2cccs2)c1 (centres undefined),-6.039%
8,CCCN(C(=O)CCS(=O)(=O)Cc1ccccc1)c1cccc(C)c1,-47.75%
9,CCSc1ccc(C(=O)N2CC[C@](O)(CC)[C@H](O)C2)s1,107.9%
10,Cc1nccn1-c1cc(CNC(=O)C2CCC(=O)NC2)ccn1 (centres undefined),-12.56%
11,Cn1cc(CN2CCCC(Cn3cc(CCCO)nn3)C2)cn1 (centres undefined),-7.109%
12,Cc1c(Cl)cccc1NC(=O)c1nc[nH]n1,83.83%
13,Cc1ncc2c(n1)CN(Cc1nc3c(F)cccc3[nH]1)CC2,-1.881%
14,Cc1c(C(C)NC(=O)Nc2ccccc2F)cnn1C (centres undefined),3.461%
15,Cc1nc(NCc2nncn2C2CC2)c2c(CC(C)C)csc2n1,109.7%
16,CN1CCN(Cc2cnc3n2CCN(Cc2cccnc2)CC3)CC1.O=C(O)C(F)(F)F.O=C(O)C(F)(F)F.O=C(O)C(F)(F)F,102.7%
17,Cc1ccnc(C2(C)CCCN2S(=O)(=O)c2c(C)noc2C)n1 (centres undefined),125.2%
18,CN(Cc1cccc(O)c1)C(=O)c1ccc(CCC(C)(C)O)cc1,-13.77%
19,Cc1cnn(CCNCc2csc(C)n2)c1,11.83%
20,O=C(N1CCCO1)[C@]12COC[C@H]1CN(Cc1nccs1)C2.O=C(O)C(F)(F)F,-2.706%
21,Cc1cc2c(N3CCCC(OCc4cccnc4)C3)ncnc2s1 (centres undefined),0.4664%
22,CSCCCN1CCn2nc(CNC(=O)N(C)C)cc2C1,-17.64%
23,O=C(NCC1=CCCCC1)C(c1cccnc1)N1CCOCC1 (centres undefined),-8.257%
24,Cc1ccc(CNC(c2cccc(F)c2)c2nccn2C)o1.Cl (centres undefined),-1.716%
25,Cn1ccnc1CN1CCC2(CC1)CN(Cc1cccnc1)C(=O)CO2.O=C(O)C(F)(F)F.O=C(O)C(F)(F)F,-2.822%
26,COCc1cccc(CNCc2c(C)nn(C)c2N(C)C)c1,-4.219%

row,Compound,Percent Effect
1,CS(=O)(=O)N1CCO[C@@H]2CN(C(=O)N3CCCC3)CC[C@@H]2C1,106.3%
2,Fc1ccc(CN2CCCn3cnc(COCC4CC4)c3C2)cc1.O=C(O)C(F)(F)F,3.17%
3,O=C(c1cc(C2CCCCN2CCO)n[nH]1)N1CCOCC1.O=CO (centres undefined),127.4%
4,CCN(C(=O)CN1CCC(c2n[nH]c(C3CC3)n2)CC1)C1CC1,20.34%
5,Cc1ccc(S(=O)(=O)Cc2noc([C@@H]3C[C@@H](O)CN3C)n2)cc1,-3.09%
6,CCCC(=O)NC1CCCN(C(=O)c2ccc(C)nc2)C1 (centres undefined),-3.666%
7,CCNc1cc2c(nn1)CCN(C(=O)c1ccc(-n3cccn3)nc1)C2,97.41%
8,CCS(=O)(=O)c1ncc(CN(C)Cc2ccccc2OC)n1CCOC,-30.57%
9,COc1ccccc1OCc1cc(C(=O)N2CCCCCC2CO)n[nH]1 (centres undefined),-25.79%
10,CC(C)NC(=O)N1CC[C@@H]2CN(S(C)(=O)=O)CCO[C@@H]2C1,112.1%
11,CC(Cn1cccn1)NC(=O)N(C)Cc1ccc(Cl)s1 (centres undefined),-9.644%
12,CCN1CC2(CC1=O)CN(Cc1cccs1)CCN(C(=O)C(C)C)C2 (centres undefined),9.795%
13,CC(C(=O)NC1CCCCC1)N1CCc2[nH]nc(C(F)(F)F)c2C1 (centres undefined),-5.733%
14,CN(CCN1CCCCC1=O)Cc1cc2cc3c(cc2[nH]c1=O)OCO3,9.765%
15,Cc1cnc(CN(C)C2CCN(CC(=O)N(C)c3nccs3)C2)o1 (centres undefined),-8.119%
16,Cc1ccc2cc(C(=O)N3CCN(C(=O)N(C)C)CC3)ccc2n1,1.001%
17,Cc1ccc(CN2CC[C@H](c3nnc(-c4ccco4)o3)C2)cc1,-0.8562%
18,CN(C)c1ncccc1CNC(=O)N1CCN(C)c2ccccc2C1,-11.25%
19,CN1CCCN(C(=O)c2cnc(Cc3c(Cl)cccc3Cl)nc2O)CC1,6.628%
20,COC(=O)[C@@H]1C[C@H](NC(=O)c2cc(=O)[nH]c3ccc(C)cc23)CN1C,103.5%
21,CC(C)CN1C(=O)CO[C@@H]2CN(C(=O)C3CCOCC3)C[C@H]21,-22.5%
22,CC(C)N(C(=O)c1csc(-c2ccoc2)n1)C1CCOCC1,-5.774%
23,Cn1cc(NC(=O)NC2CCCN(c3ccccc3Cl)C2=O)cn1 (centres undefined),-13.39%
24,CC(C)(C)OC(=O)NCC1CCCCN1Cc1ccncc1 (centres undefined),-3.492%
25,Cc1nnc2n1CCN(CCC(=O)Nc1sccc1C#N)C2,5.791%
26,CCNC(=O)[C@@H]1C[C@H](N)CN1c1cc(C(F)(F)F)nc(N(C)C)n1,-10.07%

row,Compound,Percent Effect
1,CN(c1ncnc2c1CCC2)C1CCCN(c2cccnn2)C1 (centres undefined),4.941%
2,CCC1CCCCN1C(=O)c1ccnc(N(C)C)c1 (centres undefined),113.6%
3,COCCSc1ccc(-n2cccn2)nn1,0.3938%
4,CC(NC(=O)N(C)Cc1ccsc1)c1ccc2c(c1)CCC(=O)N2 (centres undefined),-10.24%
5,COc1cc(C(C)=O)ccc1SCC(=O)Nc1ccc(C)cn1,-18.24%
6,Cc1ccc(CNC(C)c2cc(F)ccc2N2CCN(C)CC2)o1 (centres undefined),-9.069%
7,OC1(CNCc2ccc(F)c(C(F)(F)F)c2)CCOC1 (centres undefined),-11.97%
8,Cc1cc(C)nc(NC2CCN(CCOC(C)C)CC2)n1,107%
9,CC(C)[C@H](CO)Nc1nccc(-c2c[nH]nc2-c2ccncc2)n1,88.77%
10,O=S(=O)(NCC1(O)CCOc2ccccc21)c1cccs1 (centres undefined),-3.854%
11,O=C(O)C(F)(F)F.OCCOCc1nnn2c1CN(c1ncccn1)CCC2,8.15%
12,O=C(C[C@@H]1COC[C@H]2CN(Cc3ccc(F)cc3)C[C@@H]12)N1CCCCO1.O=C(O)C(F)(F)F,6.294%
13,O=C(NCC1(c2ccc(F)cc2)CCC1)N1CCC2(CCOCC2)C1,-1.308%
14,Cc1ccc(CN2CCc3c(COCC4CC4)nn(C)c3C2)s1.O=C(O)C(F)(F)F,115.6%
15,Cc1cc(C)c(CNC(=O)N2CCCC2c2cccn2C)c(=O)[nH]1 (centres undefined),1.985%
16,CC(=O)Nc1ncc(S(=O)(=O)Nc2ccc(F)cc2F)s1,11.75%
17,COc1cccc(OC)c1CNC(Cc1ccsc1)c1ccc(C)cn1 (centres undefined),169.8%
18,O=C(c1cc(=O)n(-c2ccccc2)[nH]1)N1CCCC(c2ccn[nH]2)C1 (centres undefined),77.64%
19,CC(C)NC(=O)NCCCc1cc(N)n(-c2ccccc2)n1,-14.76%
20,CC(C)c1ncc2c(n1)CN(Cc1nc(-c3cccnc3)no1)CC2,97.53%
21,C[C@@H](N)C(=O)N1CCC(c2[nH]ncc2-c2ccccc2)CC1,132.4%
22,O=C(NCC1CC1)C12CC(CN1Cc1nccs1)C2,-8.528%
23,O=C(NCCNc1ncccn1)C1CCN(C(=O)C2CC2)CC1,7.876%
24,CC(NC(=O)CSCC#N)c1ccccc1 (centres undefined),5.295%
25,O=C(Nc1ccccc1OCCc1ccccn1)N1CCOCC1,129.1%
26,CC(C)OC(=O)CCNC(=O)Nc1cccc2ncccc12,-2.669%
